Compound activity (PubChem BioAssay)
The entries come from a sample that favours hits as a whole.
Pf Dd2 growth: qHTS Primary assay for Inhibitors of Plasmodium falciparum Dd2 growth in vitro; P. falciparum Dd2 growth, SYBR Green, 72 h; Potency, µM (highest dose often 28.9 µM), for the others: at the highest dose activity, negative = inhibition, actives largely listed as inhibitors; 4.3% of 120,000 active; AID 1347417, 2020; active means well fitted inhibition curve with a large enough effect;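 further: plate controls were DMSO vehicle for no effect and reference drug for full effect; nearly all actives have a fitted effect of over 65% in size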
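Infected erythrocytes (Dd2, 0.3% parasitemia, 2.5% hematocrit final) are added to compound in RPMI-1640/Albumax II medium, grown 72 h at 37C in low oxygen, then lysed with saponin/Triton-X containing SYBR Green and read by fluorescence.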
Starred values were filed as active, the others as inactive; i = inactive; ! = not confirmed by another sample; [ ] = dose if it differs, or a comment. Potency means the concentration at half of the fitted maximal effect.

SMILES | Pf Dd2 growth
Cc1cccnc1C(=O)N[C@@H]1CN(C2CCOCC2)C[C@H]1CN(C)C | -9%
CNC(=O)Nc1ccc(C2(C(=O)NC(C)C)CCC2)cc1 | 10%
COc1ccccc1CC(=O)NC1CCN(c2cc(C(F)(F)F)ncn2)CC1 | 34%
Cc1cc2nc3n(c(=O)c2n1CC(=O)NC(C)CCc1ccccc1)CCCCC3 (configuration not stated) | i
COc1ccc(NC(=O)C2(C)CCc3cnc(NCc4ccccc4)nc32)cn1 (configuration not stated) | i
Cc1ccc(-n2nc3n(c2=O)CCN(C(=O)c2ccc(F)cc2)C3)cc1 | 10%
COCCn1c(SCC(=O)c2c[nH]c3ccccc23)nc2cc(C(=O)NC(C)C)ccc2c1=O | -16%
CN1CCC(N2CCC[C@@H](O)[C@H](NC(=O)c3ccc(OCC(N)=O)cc3)C2)CC1 | -3%[44.1 µM]
COc1ccc(-c2cc(N3CCCN(C(=O)c4ccccc4)CC3)n[nH]2)cc1 | -1%
Cc1ccc(-c2cc3c(=O)n(CCNC(=O)c4ccc(F)c(F)c4)ccn3n2)cc1C | i
CC(=O)c1ccc(NC(=O)N[C@H]2C[C@@](O)(C(=O)N[C@H](CC(C)C)C(N)=O)C[C@@H](O)[C@@H]2O)cc1 | 4%
CCOc1cc(-c2nnc(SCC(=O)NCc3ccccc3)nc2-c2ccc(OC)c(OCC)c2)ccc1OC | 8.9µM*
CCC(=O)C1=C(c2ccc(OC)c(OC)c2)N(C(=O)CC)n2c(CC)nnc2S1 | 1.4µM*
COc1cc(C(=O)N2C[C@@H](C)[C@@](C)(O)C2)ccn1 | -9%
CC(=O)Nc1ccc(NC(=O)Cn2cccc2-c2nc(-c3ccc(F)cc3)no2)cc1 | -18%
Cc1cc(C)cc(NC(=O)Cn2c(-c3cccc(Cl)c3)nc(C)c(CCO)c2=O)c1 | 10µM*
CC(C)(Oc1nn(CC2CCOCC2)c2ccccc12)C(=O)NCCc1ccccc1 | -9%[44.1 µM]
COc1ncccc1-c1ncc2c(n1)OCCN(c1cccc(C(F)(F)F)c1)C2=O | -9%[44.1 µM]
CCSc1ncc(Cl)c(C(=O)Nc2cccc(Cl)c2)n1 | 24%
COc1ccc(/C=C/C(=O)Nc2ccc(C)cc2)cc1 | -29%
Cc1ncoc1C(=O)N1CCCC(CCc2ccc(F)c(F)c2)C1 (configuration not stated) | -5%
CN(C)c1nc2c(c(=O)[nH]1)CCN(Cc1cccnc1)CC2 | 5%[5.79 µM]
N#Cc1ccc(CN2CCC3(CC2)COc2ccccc2C(=O)N3)cc1 | 2.5µM*
CCC(=O)N1CCCC(c2nc(-c3cccnc3)no2)CCNC(=O)CC1 (configuration not stated) | 9%
O=C(N1CCCCC1)N1CCN([S+](=O)([O-])c2ccc(Cl)nc2)C(=O)C1 | -5%
SMILES | Pf Dd2 growth
O=C1NC2(CCN(CC3CC3)CC2)COc2ccccc21 | -22%[44.1 µM]
O=C(c1cn2cc(-c3ccccc3Cl)n(CC3CC3)c(=O)c2n1)N1CC[C@@H](O)C1 | i
CCN1CCN(CC(O)COc2cccc(CNCCCc3scnc3C)c2)CC1 (configuration not stated) | i
CCc1ccccc1NC(=O)Cn1nc2n(c1=O)CCCC2 | -6%
COCCOC1CCN(C(=O)NCCc2ccccc2)CC1 | 14%
CCOc1ccc(NC(=O)Cn2c(-c3cnccn3)nc(C)c(C)c2=O)cc1 | i
CS(=O)(=O)c1ccc(CN2CCN(c3ncc(F)cn3)CC2)cc1 | -6%
COc1ccc(C2C=C(c3ccc(C)cc3)Nc3c(C(=O)Nc4ccccc4)cnn32)cc1 (configuration not stated) | 8.9µM*
CCOC(=O)N1CCc2c(sc(NCc3cccs3)c2C(=O)Nc2cc(Cl)ccc2OC)C1 | 8.9µM*
CC(C)CN1CCN(C2CCOC3(CCN(C(=O)c4ccnn4C)CC3)C2)CC1 (configuration not stated) | 16%
COc1ccc(OC)c(NC(=O)Cn2c(C)cc3nc4n(c(=O)c32)CCCCC4)c1 | i
O=C1c2[nH]nc(-c3ccccc3O)c2C(c2cccc(Br)c2)N1Cc1ccncc1 (configuration not stated) | -4%
O=C(NC1CCN(c2cc(-c3cccs3)[nH]n2)CC1)c1ccc(F)c(Cl)c1 | i
COc1ccc(C(=O)N2CCC3(CC2)NC(=O)N(c2ccccc2Cl)N3)cc1 | -2%
CC(C)(C)c1ccc(-c2cc(C[C@H]3CNCC[C@H]3CC(=O)NCCN3CCOCC3)no2)cc1 | 10µM*
c1cc(-c2cc(-c3cn[nH]c3)cn3cncc23)ccn1 | i
COc1ccc(CNC(=O)Cn2c(-c3ccc(Cl)cc3)nc(C)c(CCO)c2=O)cc1 | -24%
Cc1cc2c(c3oc(=O)c4ccccc4c13)CN(Cc1ccc(F)cc1)CO2 | 0.79µM*
COc1cccc(CN2C(=O)C3(SCC(=O)N3c3ccc(C)c(Cl)c3)c3ccccc32)c1 (configuration not stated) | i
CN1C(=O)CN(CCCCOc2ccccc2)C(=O)c2ccccc21 | -19%
COc1ccc(-c2nn(C)c3sc(C(=O)Nc4cc(OC)c(OC)c(OC)c4)cc23)cc1OC | 11µM*
O=C(NC1CC1)C1(c2ccc(Cl)cc2)CCOCC1 | 9%[44.1 µM]
COc1ccc(NC(=O)NC[C@H]2Cn3cc(-c4ccc(C)cc4)nc3CO2)cc1 | 2.5µM*
COc1ccc(-c2nc3c(c(-c4ccccc4)n2)CN(C(=O)c2cccc(Cl)c2)CC3)cc1 | i
CC1=C[C@@H](CNC(=O)CC(C)(C)CC(=O)O)[C@H](C(C)C)C[C@H]1Cc1nc2ncccc2[nH]1 | i
SMILES | Pf Dd2 growth
Cn1nc2n(c1=O)CCN(C(=O)c1cc(C3CC3)[nH]n1)CC2 | i
CCn1cc(C(=O)NC2CCc3nnc(C4CC4)n3CC2)cn1 (configuration not stated) | 31%
CCOCC(=O)N1CCC2(CC1)NCCc1c2[nH]c2ccc(OC)cc12 | -23%
O=C(Nc1ccc(F)cc1F)N[C@H]1C[C@H]2C(=O)NC[C@@H](CCC(=O)N3CCc4ccccc43)N2C1 | i
COc1ccc(NC(=O)c2cc3c(=O)n(C)c4ccccc4c3s2)cc1Cl | 4%
O=C1CCN(S(=O)(=O)c2ccccc2)CCCN(C(=O)Nc2ccc3c(c2)OCCO3)CCN1 | 4%
Cn1cc(CN2C[C@H](C(=O)Nc3nccs3)C[C@@H]2c2cccc(C(F)(F)F)c2)cn1 | -26%[44.1 µM]
CCCC1c2nccn2CCCN1C(=O)Cn1c(=O)oc2ccccc21 (configuration not stated) | -20%
COC1C(=O)N(c2cccc(F)c2)C12CCN(S(=O)(=O)c1ccccc1C)CC2 (configuration not stated) | 13µM*
N[C@@H]1CC[C@H](C(=O)NCc2csc(N3CCCC3)n2)C1 | 11µM*
CCOC(=O)C1(Cc2cccc(Cl)c2)CCCN(Cc2cnn(C)c2)C1 (configuration not stated) | i
CC1CCN(Cc2nnnn2CC(=O)N(Cc2ccncc2)CC2CCCO2)CC1 (configuration not stated) | 2%
Cc1cccc(C)c1NC(=O)CSc1nc(-c2ccccc2)nc2c1Cc1c(CO)cnc(C)c1O2 | 12%
O=c1[nH]c(C2CCCN(Cc3cccc(Cl)c3)C2)nc2ccc(F)cc12 (configuration not stated) | 10µM*!
Cc1ccc(CN2CCCN(S(C)(=O)=O)C(c3ccccc3)CC(=O)NCC2)o1 (configuration not stated) | i
